# From PubChem BioAssay AID1159580 (chemical genetic matrix, 2015)
# Where “and” joins values, the source holds several entries; their conditions need not be identical. Equal entries are not always repeated. Screen size: about 5,500 compounds; about 2,000 (36%) were called active. Roughly 18% stayed inconclusive and do not appear here. This is one part of the list. Unmarked numbers belong to inactive results. No stated cut-off is given here; in the data, active means normalized growth mostly below about 0.91 (no sharp cut-off); inconclusive means no clear call, values can overlap the other calls; inactive means mostly above about 0.92.
# Assay: chemical genetic growth profiling, strain panel (AID 1159580);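 further: tested at 20 µM; growth read once vehicle control cultures reached saturation at 30 °C; 1 = growth at the plate median or of vehicle wells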
# Conditions: S. cerevisiae deletion strains, growth OD
compound,measurement,setting,value
CC(=O)N1CCN(c2ccc(OCC3CO[C@](Cn4ccnc4)(c4ccc(Cl)cc4Cl)O3)cc2)CC1 (stereo partly drawn),normalized growth,"locus YAL021C, strain ccr4, stronger effect = lower value",0.196 (active)
same,normalized growth,"locus YAL026C, strain drs2, stronger effect = lower value",0.0754 (active)
same,normalized growth,"locus YAL030W, strain snc1, stronger effect = lower value",0.0875 (active)
same,normalized growth,"locus YBL061C, strain skt5, stronger effect = lower value",0.0954 (active)
same,normalized growth,"locus YBR009C, strain hhf1, stronger effect = lower value",0.0917 (active)
same,normalized growth,"locus YBR021W, strain FUR4, stronger effect = lower value",0.163 (active)
same,normalized growth,"locus YBR023C, strain chs3, stronger effect = lower value",0.0942 (active)
same,normalized growth,"locus YBR171W, strain sec66, stronger effect = lower value",0.162 (active)
same,normalized growth,"locus YBR229C, strain ROT2, stronger effect = lower value",0.124 (active)
same,normalized growth,"locus YBR231C, strain swc5, stronger effect = lower value",0.0937 (active)
same,normalized growth,"locus YBR279W, strain paf1, stronger effect = lower value",0.0988 (active)
same,normalized growth,"locus YCL011C, strain gbp2, stronger effect = lower value",0.0885 (active)
same,normalized growth,"locus YCL016C, strain dcc1, stronger effect = lower value",0.102 (active)
same,normalized growth,"locus YCL029C, strain bik1, stronger effect = lower value",0.087 (active)
same,normalized growth,"locus YCL061C, strain MRC1, stronger effect = lower value",0.0977 (active)
same,normalized growth,"locus YCL069W, strain vba3, stronger effect = lower value",0.0793 (active)
same,normalized growth,"locus YCR088W, strain abp1, stronger effect = lower value",0.111 (active)
same,normalized growth,"locus YDL005C, strain med2, stronger effect = lower value",0.327 (active)
same,normalized growth,"locus YDL035C, strain GPR1, stronger effect = lower value",0.0672 (active)
same,normalized growth,"locus YDL040C, strain nat1, stronger effect = lower value",0.113 (active)
same,normalized growth,"locus YDL074C, strain BRE1, stronger effect = lower value",0.157 (active)
same,normalized growth,"locus YDL101C, strain DUN1, stronger effect = lower value",0.086 (active)
same,normalized growth,"locus YDL134C, strain PPH21, stronger effect = lower value",0.0637 (active)
same,normalized growth,"locus YDL185W, strain tfp1, stronger effect = lower value",0.542 (active)
same,normalized growth,"locus YDL192W, strain arf1, stronger effect = lower value",0.156 (active)
same,normalized growth,"locus YDR001C, strain nth1, stronger effect = lower value",0.105 (active)
same,normalized growth,"locus YDR069C, strain doa4, stronger effect = lower value",0.228 (active)
same,normalized growth,"locus YDR101C, strain arx1, stronger effect = lower value",0.101 (active)
same,normalized growth,"locus YDR137W, strain rgp1, stronger effect = lower value",0.449 (active)
same,normalized growth,"locus YDR150W, strain NUM1, stronger effect = lower value",0.0966 (active)
same,normalized growth,"locus YDR159W, strain sac3, stronger effect = lower value",0.135 (active)
same,normalized growth,"locus YDR162C, strain NBP2, stronger effect = lower value",0.0614 (active)
same,normalized growth,"locus YDR195W, strain ref2",0.254 (active)
same,normalized growth,"locus YDR297W, strain sur2, stronger effect = lower value",0.1 (active)
same,normalized growth,"locus YDR318W, strain mcm21, stronger effect = lower value",0.0866 (active)
same,normalized growth,"locus YDR334W, strain swr1, stronger effect = lower value",0.0914 (active)
same,normalized growth,"locus YDR335W, strain msn5, stronger effect = lower value",0.101 (active)
same,normalized growth,"locus YDR388W, stronger effect = lower value",0.0742 (active)
same,normalized growth,"locus YDR392W, strain spt3, stronger effect = lower value",0.106 (active)
same,normalized growth,"locus YDR502C, strain sam2, stronger effect = lower value",0.0927 (active)
same,normalized growth,"locus YEL003W, strain gim4, stronger effect = lower value",0.0768 (active)
same,normalized growth,"locus YEL037C, strain rad23, stronger effect = lower value",0.129 (active)
same,normalized growth,"locus YEL061C, strain CIN8 (second series), stronger effect = lower value",0.084 (active)
same,normalized growth,"locus YEL061C, strain CIN8, stronger effect = lower value",0.0807 (active)
same,normalized growth,"locus YER015W, strain faa2, stronger effect = lower value",0.0977 (active)
same,normalized growth,"locus YER016W, strain bim1, stronger effect = lower value",0.0966 (active)
same,normalized growth,"locus YER110C, stronger effect = lower value",0.129 (active)
same,normalized growth,"locus YER111C, strain swi4, stronger effect = lower value",0.123 (active)
same,normalized growth,"locus YER155C, strain BEM2 (second series), stronger effect = lower value",0.329 (active)
same,normalized growth,"locus YER155C, strain BEM2, stronger effect = lower value",0.0986 (active)
same,normalized growth,"locus YER167W, strain BCK2, stronger effect = lower value",0.064 (active)
same,normalized growth,"locus YFR010W, strain ubp6, stronger effect = lower value",0.302 (active)
same,normalized growth,"locus YGL078C, strain dbp3, stronger effect = lower value",0.908 (active)
same,normalized growth,"locus YGL086W, strain mad1, stronger effect = lower value",0.0803 (active)
same,normalized growth,"locus YGL167C, strain pmr1, stronger effect = lower value",0.191 (active)
same,normalized growth,"locus YGL173C, strain kem1, stronger effect = lower value",0.226 (active)
same,normalized growth,"locus YGL227W, strain vid30, stronger effect = lower value",0.0914 (active)
same,normalized growth,"locus YGL240W, strain doc1, stronger effect = lower value",0.166 (active)
same,normalized growth,"locus YGL248W, strain PDE1, stronger effect = lower value",0.0653 (active)
same,normalized growth,"locus YGL253W, strain hxk2, stronger effect = lower value",0.0717 (active)
same,normalized growth,"locus YGR078C, strain PAC10, stronger effect = lower value",0.0678 (active)
same,normalized growth,"locus YGR135W, strain pre9, stronger effect = lower value",0.0918 (active)
same,normalized growth,"locus YGR229C, strain SMI1, stronger effect = lower value",0.0729 (active)
same,normalized growth,"locus YGR252W, strain gcn5, stronger effect = lower value",0.213 (active)
same,normalized growth,"locus YHR013C, strain ard1, stronger effect = lower value",0.139 (active)
same,normalized growth,"locus YHR027C, strain rpn1, stronger effect = lower value",0.174 (active)
same,normalized growth,"locus YHR030C, strain SLT2, stronger effect = lower value",0.0646 (active) and 0.118 (active)
same,normalized growth,"locus YHR079C, strain IRE1 (second series), stronger effect = lower value",0.0993 (active)
same,normalized growth,"locus YHR079C, strain IRE1, stronger effect = lower value",0.155 (active)
same,normalized growth,"locus YHR094C, strain hxt1, stronger effect = lower value",0.0943 (active)
same,normalized growth,"locus YHR129C, strain ARP1, stronger effect = lower value",0.0814 (active)
same,normalized growth,"locus YHR142W, strain chs7, stronger effect = lower value",0.0981 (active)
same,normalized growth,"locus YHR200W, strain rpn10, stronger effect = lower value",0.133 (active)
same,normalized growth,"locus YIL066C, strain RNR3, stronger effect = lower value",0.0659 (active)
same,normalized growth,"locus YIL073C, strain SPO22, stronger effect = lower value",0.202 (active)
same,normalized growth,"locus YIL125W, strain kgd1, stronger effect = lower value",0.964
same,normalized growth,"locus YIR030C, strain dcg1, stronger effect = lower value",0.0973 (active)
same,normalized growth,"locus YJL092W, strain hpr5, stronger effect = lower value",0.093 (active)
same,normalized growth,"locus YJL095W, strain BCK1 (second series), stronger effect = lower value",0.0703 (active)
same,normalized growth,"locus YJL095W, strain BCK1, stronger effect = lower value",0.0666 (active) and 0.127 (active)
same,normalized growth,"locus YJL115W, strain asf1, stronger effect = lower value",0.113 (active)
same,normalized growth,"locus YJL129C, strain trk1, stronger effect = lower value",0.117 (active)
same,normalized growth,"locus YJL134W, strain LCB3, stronger effect = lower value",0.0818 (active)
same,normalized growth,"locus YJL154C, strain vps35, stronger effect = lower value",0.123 (active)
same,normalized growth,"locus YJL164C, strain tpk1, stronger effect = lower value",0.0872 (active)
same,normalized growth,"locus YJL166W, strain qcr8, stronger effect = lower value",0.0816 (active)
same,normalized growth,"locus YJL168C, strain set2, stronger effect = lower value",0.0995 (active)
same,normalized growth,"locus YJL187C, strain SWE1 (second series), stronger effect = lower value",0.0726 (active)
